For 22 compounds, Potency and activity change, negative = cytotoxicity results are on record in PubChem BioAssay (NCATS).

Inconclusive results are not listed. A call without a number means that no potency is given here. Active and inactive are the calls of the source. The call rests on the fitted dose curve; in most records, active means well fitted cell-killing curve with a large enough effect; inconclusive means small, poorly fitted or top-dose-only effect; inactive means flat fitted curve, though single readings scatter.
Potency means the concentration at half of the fitted maximal effect.

The assay can be described thus: Cell Viability - Mesenchymal (AID 546).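 Further: cells exposed to compound for 40 hours before reading.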 The following applies: mesenchymal cells viability, qHTS; activity change, negative = cytotoxicity: at 91.7 µM (top of the series). An excerpt: NIH Chemical Genomics Center [NCGC]
NIH Molecular Libraries Screening Centers Network [MLSCN]
National Institutes of Environmental Health Sciences [NIEHS]
National Toxicology Program [NTP]
We have developed a 1536-well cell-based assay for quantitative high throughput screening (qHTS) against a number of cell lines to determine in vitro cytotoxicity of small molecules. This particular assay uses the kidney mesenchymal cell line which is derived from normal human renal glomeruli.
NCGC Assay Protocol Summary:
The CellTiter-Glo luminescent cell viability assay (Promega) is a homogeneous method to measure the number of viable cells in culture. The end point readout of this assay is based on quantitation of intracellular ATP, an indicator of metabolic activity, using the luciferase reaction. Luciferase catalyzes the oxidation of beetle Luciferin to oxyluciferin and light in the presence of ATP. The luminescent signal is proportional to amount of ATP present.
Using the CellTiter-Glo luminescent cell viability assay, the amount of cellular ATP was measured in the kidney mesenchymal cell line with complete culture medium following compound treatment for 40 hours. The assay was performed in opaque white Kalypsys 1536-well plates. In the screen, tamoxifen and doxorubicin were used as positive controls. Library compounds were measured for their ability to cause acute toxicity in the cell line, as reflected by a decrease in intracellular ATP levels, in a concentration-dependent manner. […] AC50 values were determined from concentration-response data modeled with the standard Hill equation.
qHTS protocol for CellTiter Glo kidney mesenchymal cells cellular assay
[Step] [Parameter] [Value] [Description]
1. Reagent; 5 uL; 1000 kidney mesenchymal cells/well
2. Time; 5 hr; 37 °C incubation
4. Controls; 23 nL; Tamoxifen 0.34 uM to 100 uM & Doxorubicin 0.02 nM to 100 uM
5. Time; 40 hr; 37 °C incubation
6. Reagent; 5 uL; CellTiter Glo reagent
7. Time; 20 min; Room Temperature
8. Detection; Luminescence; Viewlux plate reader
Keywords: cell viability, cytotoxicity, Kidney mesenchymal cell line, luminescence, NTPHTS, NTPHTS_NCGC, NIEHS, EPA, DSSTox, MLSMR, MLSCN, NIH Roadmap, qHTS, NCGC
For orientation: Quantitative high-throughput screening tests each substance at several concentrations.
Consider `CC1(C)S[C@@H]2[C@H](NC(=O)[C@H](N)c3ccccc3)C(=O)N2[C@H]1C(=O)O`, for which the Potency result was “inactive”.

Take `NCCO`: the Potency result was “inactive”. Same read-out and setting: in the case of `Nc1nc2ccc([N+](=O)[O-])cc2s1` it was “inactive”; in that of `CCCOC(=O)c1ccc(O)cc1`, “inactive”. Same read-out and setting: in the case of `Oc1ccccc1O` it was “inactive”; in that of `COc1cc(/C=C/C(=O)CC(=O)/C=C/c2ccc(O)c(OC)c2)ccc1O`, “inactive”.

For the compound `N=C1N=C(N)c2cc3ccccc3cc21`, the activity change, negative = cytotoxicity is -91.8% (active). For `O=C(O)/C=C\C(=O)O`, the Potency result was “inactive”. In the case of `CN(C)c1ccc(N=NS(=O)(=O)O)cc1`, the Potency result is “inactive”.

Take `C#C[C@]1(O)CC[C@H]2[C@@H]3CCc4cc(O)ccc4[C@H]3CC[C@@]21C`: the Potency entry is “inactive”. Consider `c1ccc2sc(SSc3nc4ccccc4s3)nc2c1`, for which the Potency result was “inactive”. Turning to `CN1CCC[C@H]1c1cccnc1`, the Potency result was “inactive”.

`Nc1ccc(O)c([N+](=O)[O-])c1`: the Potency result was “inactive”. In the case of `COc1cc(CNC(=O)CCCC/C=C/C(C)C)ccc1O`, the Potency entry was “inactive”.

For `CN(C)c1ccc(C(=C2C=CC(=[N+](C)C)C=C2)c2ccccc2)cc1`, the Potency was 316 nM (active). Same read-out and setting: in the case of `CCCCCCCCCCCCCCCCCC(=O)O` it was “inactive”. Still for that read-out and setting: in the case of `Nc1ccc([N+](=O)[O-])cc1O` it was “inactive”. Still for that read-out and setting: in the case of `O=C1CN(/N=C/c2ccc([N+](=O)[O-])o2)C(=O)N1` it was “inactive”; in that of `c1cnc2c(c1)ccc1cccnc12`, “inactive”; in that of `Nc1ccc(O)c(C(=O)O)c1`, “inactive”. For `CN(C)CCC(c1ccc(Cl)cc1)c1ccccn1` (configuration not stated), the Potency result was “inactive”.

Take `S=c1[nH]c2ccccc2s1`: the Potency entry was “inactive”.
